Consider 17 compounds from PubChem BioAssay.

Active and inactive are the calls of the source. Unless noted, no rule for the calls is given here.

In assay [1] the test system is XIP peptide (Xip251-270) binding. The assay can be described thus: XIP fragment 251-270 binding compounds – biochemical, small-molecule microarray, fluorescence 635/667 nm, 0.1 µg/mL protein, primary screen (AID 1182). Particulars: fluorescent protein binding, 635 nm, higher = more signal, called active from +8 up or from −8 down.
Assay [2] relates to XIP peptide (Xip251-270). The assay can be described thus: compounds binding XIP fragment 251-270 – biochemical, small-molecule microarray, fluorescence 635/667 nm, 0.5 µg/mL protein, primary screen (AID 1183). Particulars: fluorescence 635 nm, higher = more signal.
A short description of assay [3]: blood-stage malaria parasite viability loss – strain 3D7, DAPI fluorescence, 100 nL, primary screen (AID 1184).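 Also: parasites grown inside human red blood cells in medium with human serum.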 To be noted: P. falciparum 3D7 growth, 3 d, higher = more signal.
Assay [4] has as its target Homeobox protein Hox-A13 (Mus musculus) (UniProt Q62424). The assay can be described thus: disruptors of Hoxa13 oligonucleotide interaction – biochemical, fluorescence polarization, labeled oligonucleotide, primary screen (AID 1185). To be noted: Hoxa13:DNA binding, 15 min, higher = more signal, called active from +8 up or from −8 down.
Assay [5] in a line: blockers of DNA damage checkpoint Chk1 activation – imaging, HeLa, hydroxyurea, phospho-Chk1 antibody, percent positive cells, primary screen (AID 1186). Particulars: hydroxyurea-induced phospho-Chk1 immunofluorescence imaging, higher = more signal.
Assay [6] in a line: blockers of DNA damage checkpoint Chk1 activation – imaging, HeLa, hydroxyurea, phospho-Chk1 nuclear intensity, primary screen (AID 1187). To be noted: hydroxyurea-induced phospho-Chk1 immunofluorescence imaging, higher = more signal.

Chain of Homeobox protein Hox-A13 (Mus musculus) (Q62424 whole entry, looked up): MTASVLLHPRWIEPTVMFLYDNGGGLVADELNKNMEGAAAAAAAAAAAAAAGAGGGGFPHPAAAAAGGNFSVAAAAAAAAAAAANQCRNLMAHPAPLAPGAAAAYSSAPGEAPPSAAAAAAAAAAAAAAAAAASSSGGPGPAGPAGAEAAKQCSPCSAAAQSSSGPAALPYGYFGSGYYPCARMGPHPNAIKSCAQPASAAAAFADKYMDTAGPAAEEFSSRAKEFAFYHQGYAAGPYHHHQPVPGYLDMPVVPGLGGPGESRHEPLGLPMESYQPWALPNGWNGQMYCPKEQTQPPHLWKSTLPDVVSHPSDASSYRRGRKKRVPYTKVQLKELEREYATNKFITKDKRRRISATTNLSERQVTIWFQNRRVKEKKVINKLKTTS

Regarding `O=C1O[C@H](c2ccccc2)[C@H](c2ccccc2)N2[C@H]1[C@@H](C(=O)O)[C@]1(C(=O)Nc3ccc(C#CC4=CCCCC4)cc31)[C@H]2c1ccccc1OCCO`, the composite z-score in assay [1] is 0.746 (inactive); in assay [2] it was 0.745. In addition, the z-score in assay [3] was -1.86; in assay [4] it was -2.65 (inactive); in assay [5] it was 0.144 (inactive); in assay [6], -0.0653 (inactive).
As for `CC(C)(C)OC(=O)CC[C@@]12N=C(c3ccc(OCCCO)cc3)O[C@@H]1c1ccccc1N(CCS(=O)(=O)c1ccccc1)C2=O`, the composite z-score is -0.204 (inactive) in assay [1] and 0.569 in assay [2]. For the same compound, the z-score in assay [3] is -1.7; in assay [4] it was -3.42 (inactive); in assay [5] it was -0.739 (inactive); in assay [6], -0.767 (inactive).
Turning to `COc1ccc(C#Cc2ccc3c(c2)[C@]2(C(=O)N3)[C@H](c3ccccc3OCCO)N3[C@H](c4ccccc4)[C@H](c4ccccc4)OC(=O)[C@H]3[C@@H]2C(=O)O)cc1`, the composite z-score was 2.03 (inactive) in assay [1] and 0.695 in assay [2]. Also, the z-score was -1.27 in assay [3], -4.32 (inactive) in assay [4], -0.331 (inactive) in assay [5] and -0.416 (inactive) in assay [6].
As to `CC(C)C[C@@H]1NC(=O)[C@H]2C[C@@H](C(=O)NCCCCCCN)[C@@H](c3ccc(O)cc3)N2C1=O`, the figures for the composite z-score in assay [1] and in assay [2] were 1.43 (inactive) and 0.776, respectively. Also, the z-score in assay [3] was -0.108; in assay [4], -2.64 (inactive); in assay [5], 0.273 (inactive); in assay [6] it was -0.265 (inactive).
On to `C=CCC(OC(C)=O)[C@@H]1[C@@H](N(Cc2ccc(-c3cccc(C(F)(F)F)c3)o2)C(=O)Cc2ccc(F)cc2)c2cc(OCCCO)ccc2N1C(=O)Cc1ccc(OC)cc1` (some centres not stated), for which the composite z-score is 0.664 (inactive) in assay [1] and -0.0147 in assay [2]. Further, the z-score in assay [3] is -1.61; in assay [4], -1.69 (inactive); in assay [5] it was 0.0521 (inactive); in assay [6], 0.633 (inactive).
For `C=CC[C@]1(C(=O)NCCCOC)N=C(c2ccc(OCCCO)cc2)O[C@H]1c1ccccc1N=[N+]=[N-]`, the composite z-score in assay [1] is 0.403 (inactive); in assay [2], 0.707. In addition, the z-score in assay [3] is -1.99; in assay [4], -3.07 (inactive); in assay [5] it was -0.432 (inactive); in assay [6], 0.0181 (inactive).
On to `CC(=O)NCCCC[C@@H]1NC(=O)[C@@H]2C[C@H](C(=O)NCCCCN(C)C)[C@H](c3cccc(OCCO)c3)N2C1=O`, for which the composite z-score in assay [1] is 0.172 (inactive); in assay [2] it was 0.237. The z-score in assay [3] was -0.363; in assay [4], -1.75 (inactive); in assay [5], -0.281 (inactive); in assay [6], -0.0329 (inactive).
`O=C(NCc1ccccc1)[C@@H]1c2ccccc2C(=O)N(CC23CC4CC(CC(C4)C2)C3)[C@H]1c1ccc(CO)cc1`: the composite z-score was 0.149 (inactive) in assay [1] and 0.794 in assay [2]. Moreover, the z-score in assay [3] was -1.76; in assay [4], -3.43 (inactive); in assay [5], -0.221 (inactive); in assay [6] it was -0.338 (inactive).
Turning to `O=C1C2C=CC(C(O)C3CCCCC3)N(Nc3ccc([N+](=O)[O-])cc3)C2C(=O)N1c1ccccc1` (configuration not stated), the values for the composite z-score in assay [1] and in assay [2] were -0.375 (inactive) and 0.526, respectively. For the same compound, the z-score is -1.5 in assay [3], -2.33 (inactive) in assay [4], -0.0882 (inactive) in assay [5] and -0.177 (inactive) in assay [6].
In the case of `CO[C@H]1O[C@H](CO)[C@@H](OC(=O)Nc2ccc(Br)cc2)[C@H](OC(=O)c2cc3ccccc3[nH]2)[C@H]1OC(=O)c1cc2ccccc2[nH]1`, the composite z-score in assay [1] is 1.36 (inactive); in assay [2] it was 0.716. For the same compound, the z-score in assay [3] is -1.64; in assay [4], -2.09 (inactive); in assay [5], -0.547 (inactive); in assay [6], -0.872 (inactive).
In the case of `C=CCOC(=O)[C@@H]1[C@H]2C(=O)O[C@H](c3ccccc3)[C@H](c3ccccc3)N2[C@H](c2ccc(OCCOC(=O)[C@@H]3C[C@@H]4C(=O)N[C@@H](Cc5ccccc5)C(=O)N4[C@@H]3c3ccc(O)cc3)cc2)[C@@]12C(=O)Nc1ccc(I)cc12`, the composite z-score in assay [1] is 0.895 (inactive); in assay [2] it was 0.736. For the same compound, the z-score in assay [3] is -1.95; in assay [4] it was -0.584 (inactive); in assay [5] it was 0.193 (inactive); in assay [6], 0.453 (inactive).
Take `CCOC(=O)[C@H]1C/C=C/C[C@H](C(=O)OCC)C(=O)O[C@H]2[C@@H](OC)O[C@H](CO)[C@@H](OC(=O)Nc3cccc(F)c3)[C@@H]2OC1=O`: the composite z-score in assay [1] was 1.17 (inactive); in assay [2], 0.526. In addition, the z-score is -1.73 in assay [3], -2.16 (inactive) in assay [4], -0.197 (inactive) in assay [5] and -0.145 (inactive) in assay [6].
`O=C1c2ccccc2[C@@]2(Cc3ccccc3N(CC(F)(F)F)C2=O)[C@H](c2ccc(CO)cc2)N1Cc1ccccc1Cl`: the composite z-score in assay [1] was 0.0764 (inactive); in assay [2], 0.182. For the same compound, the z-score in assay [3] was -0.699; in assay [4], 0.0876 (inactive); in assay [5], -0.19 (inactive); in assay [6] it was -0.245 (inactive).
Regarding `C[C@]1(C(=O)NC2CC2)c2ccccc2C(=O)N(Cc2cc(C(F)(F)F)cc(C(F)(F)F)c2)[C@H]1c1ccc(CO)cc1`, the figures for the composite z-score in assay [1] and in assay [2] were 1.56 (inactive) and 0.849, respectively. The z-score in assay [3] is -0.895; in assay [4] it was -3.26 (inactive); in assay [5], -0.66 (inactive); in assay [6], -0.479 (inactive).
For `COc1ccc(C(=O)O[C@H]2CC[C@]3(C)C4=C(CCC3C2(C)C)[C@]2(C)CC[C@H]([C@H](C)CCCC(C)C)[C@@]2(C)CC4)cc1` (some centres not stated), the composite z-score in assay [1] was -0.674 (inactive); in assay [2], 0.0738. Also, the z-score was 0.148 in assay [3], -1.08 (inactive) in assay [4], -0.975 (inactive) in assay [5] and -1.15 (inactive) in assay [6].
On to `[N-]=[N+]=NCc1ccccc1C[C@@]1(C(=O)NCC(O)CO)N=C(c2ccc(OCCCO)cc2)O[C@@H]1c1ccccc1N=[N+]=[N-]` (some centres not stated), for which the composite z-score was 1.78 (inactive) in assay [1] and 0.384 in assay [2]. The z-score in assay [3] was -2.37; in assay [4], -1.72 (inactive); in assay [5], -0.0225 (inactive); in assay [6], 0.105 (inactive).
`C=CC[C@]12N=C(c3ccc(OCCCO)cc3)O[C@H]1c1ccccc1N(Cc1ccccc1)C2=O`: the composite z-score in assay [1] is 0.0479 (inactive); in assay [2], 0.586. Besides, the z-score in assay [3] is -2.17; in assay [4], 0.196 (inactive); in assay [5], -0.241 (inactive); in assay [6] it was -0.197 (inactive).
